Reference: PubChem BioAssay AID1159580 (chemical genetic matrix, 2015)
Where “and” joins values, the source holds several entries; their conditions need not be identical. Equal entries are not always repeated. The campaign covered roughly 5,500 compounds. About 2,000 (36%) were called active. Another 18% or so got no clear call; they are omitted. Cut-off read from the data, not from the text of the source: active = normalized growth mostly below about 0.91 (no sharp cut-off); inconclusive = no clear call, values can overlap the other calls; inactive = mostly above about 0.92. Some of the results follow.

Assay: chemical genetic growth profiling, strain panel (AID 1159580);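 note: tested at 20 µM; growth read once vehicle control cultures reached saturation at 30 °C; 1 = growth at the plate median or of vehicle wells; lower values mean less growth of the strain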
Conditions: S. cerevisiae deletion strains, growth OD

Measured: normalized growth

C[C@]12CC[C@H](O)C[C@H]1CCC1C2CC[C@]2(C)[C@@H](C3=CC(=O)OC3)[C@@H](O)C[C@]12O (stereo partly drawn)
inactive: locus YBR021W, strain FUR4, active compounds read low 1.02 | locus YBR229C, strain ROT2, active compounds read low 1.02 | locus YCL029C, strain bik1, active compounds read low 1.01 | locus YDL035C, strain GPR1, active compounds read low 1.08 | locus YDL074C, strain BRE1, active compounds read low 1.1 | locus YDL101C, strain DUN1, active compounds read low 1.02 | locus YDL185W, strain tfp1, active compounds read low 0.974 | locus YDL192W, strain arf1, active compounds read low 1.02 | locus YDR101C, strain arx1, active compounds read low 1 | locus YDR150W, strain NUM1, active compounds read low 1.03 | locus YDR162C, strain NBP2, active compounds read low 1.03 | locus YDR318W, strain mcm21, active compounds read low 0.998 | locus YDR388W, active compounds read low 0.984 | locus YDR502C, strain sam2, active compounds read low 1.01 | locus YEL061C, strain CIN8, active compounds read low 1.02 | locus YER110C, active compounds read low 0.997 | locus YER155C, strain BEM2, active compounds read low 1 | locus YER167W, strain BCK2, active compounds read low 1.02 | locus YGL078C, strain dbp3, active compounds read low 0.982 | locus YGL086W, strain mad1, active compounds read low 1 | locus YGL248W, strain PDE1, active compounds read low 1.05 | locus YGR078C, strain PAC10, active compounds read low 1.03 | locus YGR135W, strain pre9, active compounds read low 1 | locus YGR229C, strain SMI1, active compounds read low 1.13 | locus YGR252W, strain gcn5, active compounds read low 0.962 | locus YHR030C, strain SLT2, active compounds read low 1 | locus YHR079C, strain IRE1 (second series), active compounds read low 0.983 | locus YHR079C, strain IRE1, active compounds read low 0.982 | locus YHR094C, strain hxt1, active compounds read low 0.982 | locus YHR129C, strain ARP1, active compounds read low 1.03 | locus YHR200W, strain rpn10, active compounds read low 0.995 | locus YIL066C, strain RNR3, active compounds read low 1.03 | locus YIL073C, strain SPO22, active compounds read low 1.07 | locus YIL125W, strain kgd1, active compounds read low 1.02 | locus YIR030C, strain dcg1, active compounds read low 0.994 | locus YJL095W, strain BCK1, active compounds read low 1.07 and 0.981 | locus YJL134W, strain LCB3, active compounds read low 1.02 | locus YJL168C, strain set2, active compounds read low 0.975 | locus YJL187C, strain SWE1 (second series), active compounds read low 1.04 | locus YJR043C, strain POL32, active compounds read low 1.06 | locus YJR066W, strain TOR1, active compounds read low 0.968 | locus YKL009W, strain mrt4, active compounds read low 1.01 | locus YKL068W, active compounds read low 0.994 | locus YKL085W, strain MDH1 (second series), active compounds read low 0.996 | locus YKL085W, strain MDH1, active compounds read low 0.996 | locus YKL190W, strain CNB1, active compounds read low 1.02 | locus YKR001C, strain vps1, active compounds read low 1.03 | locus YLR039C, strain RIC1, active compounds read low 1.15 | locus YLR058C, strain SHM2, active compounds read low 1.04 | locus YLR102C, strain apc9, active compounds read low 0.989 | locus YLR113W, strain HOG1, active compounds read low 0.975 | locus YLR262C, strain YPT6, active compounds read low 1.16 | locus YLR268W, strain sec22, active compounds read low 1 | locus YLR330W, strain CHS5, active compounds read low 1.02 | locus YLR342W, strain FKS1 (second series), active compounds read low 1.05 | locus YLR371W, strain rom2, active compounds read low 1 | locus YLR418C, strain cdc73, active compounds read low 1.01 | locus YML016C, strain PPZ1, active compounds read low 1.03 | locus YML032C, strain rad52, active compounds read low 1 | locus YML124C, strain tub3, active compounds read low 0.987 | locus YMR078C, strain ctf18, active compounds read low 0.986 | locus YMR223W, strain ubp8, active compounds read low 1 | locus YMR307W, strain GAS1, active compounds read low 1.19 | locus YNL067W, strain RPL9B, active compounds read low 1.01 | locus YNL153C, strain GIM3, active compounds read low 1.04 | locus YNL183C, strain NPR1, active compounds read low 0.93 | locus YNL233W, strain BNI4, active compounds read low 1.06 | locus YNL250W, strain rad50, active compounds read low 1.01 | locus YNL271C, strain bni1, active compounds read low 0.999 | locus YNL298W, strain CLA4, active compounds read low 0.994 | locus YNL307C, strain MCK1, active compounds read low 0.98 | locus YNR052C, strain pop2, active compounds read low 0.987 | locus YOL006C, strain TOP1, active compounds read low 1.27 | locus YOL012C, strain htz1 1.03 | locus YOL147C, strain pex11, active compounds read low 0.993 | locus YOR061W, strain CKA2, active compounds read low 1.03 | locus YOR069W, strain VPS5, active compounds read low 1.02 | locus YOR136W, strain idh2, active compounds read low 0.991 | locus YOR144C, strain elg1, active compounds read low 0.989 | locus YOR184W, strain ser1, active compounds read low 1.05 | locus YOR231W, strain MKK1, active compounds read low 0.982 | locus YOR316C, strain cot1, active compounds read low 1 | locus YPL256C, strain CLN2, active compounds read low 1.03 | locus YPR119W, strain clb2, active compounds read low 0.982 | locus YPR141C, strain kar3, active compounds read low 0.997 | locus YPR163C, strain tif3, active compounds read low 0.997 | locus YPR167C, strain met16, active compounds read low 0.99 | strain wtn01, active compounds read low 1.02
